This is an account of results in PubChem BioAssay AID652104 (National Center for Advancing Translational Sciences (NCATS), 2013).

Out of some 410,000 compounds screened, about 7,200 (1.8%) were called active. Roughly 7% stayed inconclusive and do not appear here. The sample holds actives, similar compounds and a random draw of the others, so the mix is not that of the screen. Unmarked numbers belong to inactive results. Calls come from the whole dose curve; as a rule, active = well fitted activation curve with a large enough effect; inconclusive = small, poorly fitted or top-dose-only effect, or another doubt; inactive = no such curve, though single readings can be large or run the other way.
Potency is the fitted concentration of half-maximal effect.

The nature of the test: qHTS of TDP-43 Inhibitors. For growth rescue (activation): % of control where 0% means no effect. Note: nearly all actives have a fitted effect of over 50% in size. The following applies: TDP-43 expressing yeast growth rescue, BacTiter-Glo, 24 h; series mostly up to 46.1 µM; growth rescue (activation): at the top concentration. The method, boiled down: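 Yeast expressing TDP-43 (pregrown in raffinose, seeded at OD600=0.02 in galactose medium) exposed to compounds 24 hr at 30 deg C. Growth read by BacTiter-Glo luminescence; rescue of toxicity appears as increased signal.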
For orientation: qHTS replaces the single test concentration by a dilution series.
As to `O=C(/C=C/c1ccccc1)N1CCN(Cc2cc(=O)n3nc(-c4ccccc4F)sc3n2)CC1`, the “growth rescue (activation)” value was 0.573%.
As for `CCOc1c(Br)cc(/C=C2\C(=O)N(CCC#N)N=C2C)cc1OC`, the “growth rescue (activation)” value is -3.23%.
In the case of `Cc1ccc(-c2ccc(CN3C(C)C(=O)N(Cc4cn(CCC5OCCCO5)nn4)CCS3(=O)=O)cc2)cc1` (stereo not given), the “growth rescue (activation)” value is 4.45%.
For the compound `CCCc1ccc(OCC(=O)NNC(=S)NC(=O)c2ccco2)cc1`, the Potency is 3.98 µM (active).
In the case of `CN(Cc1ccccc1)c1ncnc2onc(-c3ccc(F)cc3)c12`, the Potency was 35.5 µM (active).
Take `COc1ccc(Nc2ncc3c(n2)CCN(C(=O)OC(C)(C)C)C3)cc1`: the Potency was 14.1 µM (active).
As for `CCc1noc(C)c1C(=O)N1CCN(S(=O)(=O)c2cccc(C(F)(F)F)c2)CC1`, the “growth rescue (activation)” value is 15.9%.
As to `Cc1ccc(S(=O)(=O)N2CCCc3cc(NS(=O)(=O)c4cc(C)ccc4C)ccc32)cc1`, the growth rescue (activation) is 0% [at 9.22 µM].
In the case of `COCCNC(=O)c1ccc(S(=O)(=O)c2ccc(Cl)cc2)c(NC(C)=O)c1`, the “growth rescue (activation)” value is 2.43%.
On to `O=C(NCc1nnnn1-c1ccc(Cl)cc1)c1ccc2c(c1)OCO2`, for which the “growth rescue (activation)” value is 20.1%.
On the same count and under the same terms, to `OC(c1ccccc1)c1nc(-c2cnc3ccccc3c2)cs1` (stereo not given) belongs 0%; to `Cc1ccccc1-c1csc(C(O)c2cccc(Cl)c2)n1` (stereo not given), 8.26%.
The same measure, in the same setting: the value for `O=C1c2ccccc2S(=O)(=O)N1Cc1c(F)cccc1Cl` was -8.24%; that for `COc1ccc(NC(=O)CSc2ncnc3[nH]ncc23)cc1` was -35.9%; that for `CCc1ccccc1NC(=O)N1CCN(C(=O)c2nsc3ccccc23)CC1` was 20.8%.
Turning to `Cc1c(NS(=O)(=O)c2ccc(Cl)cc2)c(=O)n(-c2ccccc2)n1C`, the “growth rescue (activation)” value is 10.6%.
Turning to `Cc1cccc(NC(=O)CN(c2ccc(C(C)C)cc2)S(=O)(=O)c2c(C)nn(C)c2C)c1C`, the “growth rescue (activation)” value is 9.66%.
For the compound `COc1ccc2c(c1)CCc1c(C(=O)Nc3cc(C)ccc3O)noc1-2`, the “growth rescue (activation)” value is 13%.
Take `CCn1nnc2cc(C(=O)Nc3ccc(C(=O)OC(C)C)cc3)ccc21`: the Potency was 11.2 µM (active).
`COc1ccc(CNC(=O)c2ccc3c(O)c(S(=O)(=O)c4ccccc4)c(=O)[nH]c3c2)cc1`: the “growth rescue (activation)” value is 6.56%.
With `CN=C(c1ccccc1)c1c(C)cccc1C`, the “growth rescue (activation)” value is 18%.
As to `N#C/C(=C\c1cccc(F)c1)c1nc(-c2cc3c(ccc4ccccc43)oc2=O)cs1`, the “growth rescue (activation)” value was -13.3%.
Still for that read-out and setting: the value for `CC(=O)Oc1ccc(-c2cccc(C(=O)N3CCCCC3)c2)cc1` was -16% [at 1.82 µM]; that for `CC(=O)N(c1ccc2oc(=O)sc2c1)S(=O)(=O)c1ccc(C)cc1` was -9.63%.
Regarding `COc1ccc(C)cc1Nc1n[n+](-c2ccccc2)c(-c2cccc(Cl)c2Cl)s1`, the Potency was 35.5 µM (active).
On to `COC(=O)c1scc(-c2ccc(C)cc2)c1S(=O)(=O)Nc1cc(Cl)c(OC)cc1OC`, for which the “growth rescue (activation)” value was 8.06%.
Turning to `CCC1CCCCN1Cc1c(O)ccc2c(=O)c(Oc3ccccc3Cl)c(C(F)(F)F)oc12` (stereo not given), the “growth rescue (activation)” value was 19.5%.
Consider `Cc1cc(/C=N/NC(N)=O)c(C)n1C1CCCCC1`, for which the “growth rescue (activation)” value was -16.5%.
Regarding `Cc1nn(-c2ccccc2)c2sc(C(=O)N(Cc3ccco3)C(C)C(=O)NC(C)(C)C)cc12` (stereo not given), the “growth rescue (activation)” value is 11.9%.
On to `CN(C(=O)CSc1nnc(NC(=O)Nc2ccccc2)s1)c1ccccc1`, for which the “growth rescue (activation)” value is 22.1%.
For `CC1=C(c2ccc(C)cc2)S(=O)(=O)NC1=NCCCN1CCN(c2cc(C)ccc2C)CC1`, the “growth rescue (activation)” value was 14.6%.
As for `O=C(O)Cn1c(Cc2ccccc2)nc2ccccc21`, the “growth rescue (activation)” value was 3.72%.
Turning to `O=C(COc1ccc(Cl)cc1)Nc1ccccc1OCc1cc(=O)n2ccccc2n1`, the “growth rescue (activation)” value is 12.3%.
On the same count and under the same terms, to `O=C(NCCc1ccccc1)c1ccc2c(c1)N(Cc1ccccc1)C(=O)c1ccccc1S2(=O)=O` belongs 26.3%.
For `COc1ccc(-c2ccc(C(=O)NC(C)C)c3occc23)c(C)c1`, the Potency is 28.2 µM (active).
In the case of `O=C(NCc1ccc(Cl)cc1)c1cc2c(nc3sccn32)s1`, the “growth rescue (activation)” value was -3.87%.
For the compound `CCOC(=O)Cc1csc(SCC(=O)NC(C)C23CC4CC(CC(C4)C2)C3)n1` (stereo not given), the Potency was 22.4 µM (active).
For the compound `Clc1ccc(CSc2nncn3c2cc2occc23)cc1`, the Potency was 25.1 µM (active).
As to `C=CCn1c(-c2sc(-c3ccccc3)nc2C)n[nH]c1=S`, the Potency is 35.5 µM (active).
In the case of `N#Cc1ccc(C(C(=O)NCc2ccccc2)n2c(=O)c(-c3ccco3)nc3ccccc32)cc1` (stereo not given), the “growth rescue (activation)” value is 16.3%.
Regarding `Cc1nc2ccn(Cc3cccs3)c(=O)c2cc1C(=O)NCc1ccc(Cl)cc1`, the “growth rescue (activation)” value was -22%.
With `CC(=O)Nc1ccc(NC(=O)COc2ccccc2C(=O)Nc2cccc(Cl)c2Cl)cc1`, the “growth rescue (activation)” value is 7.69%.
In the case of `CC(C)c1cccc(-c2csc(C(O)c3ccccc3)n2)c1` (stereo not given), the Potency was 17.8 µM (active).
Regarding `COCCCNC(=O)c1c(NC(=O)c2cc(=O)c3cc(C)c(C)cc3o2)sc2c1CCCC2`, the “growth rescue (activation)” value was -1.04%.
As for `Cc1cccc(NC(=O)CSC(N)=O)c1C`, the “growth rescue (activation)” value is -0.179%.
For `COc1ccc2[nH]c3c(C)c4cc[n+](C)cc4c(C)c3c2c1`, the “growth rescue (activation)” value is 0%.
With `COc1ccccc1CNC(=O)NCc1noc2ccc(C)cc12`, the “growth rescue (activation)” value was 6.73%.
Take `CCN(CC)S(=O)(=O)c1ccc2nc(CSc3nnnn3-c3ccc(O)cc3)[nH]c2c1`: the “growth rescue (activation)” value is -14.7%.
As for `O=C(CSc1oc(-c2ccc(F)cc2)nc1S(=O)(=O)c1ccc(Br)cc1)NC1CCCCC1`, the “growth rescue (activation)” value was 11.8%.
For `N#C/C(=C\c1ccccc1F)c1nc2ccccc2c(=O)[nH]1`, the “growth rescue (activation)” value was 3.78%.
